From PubChem BioAssay (Tox21)
Where “and” joins values, the source holds several entries; their conditions need not be identical. Equal values may be shown once. Inconclusive results are not listed. Calls of active or inactive are those of the source. Unless noted, calls come from the whole dose curve; as a rule, active = well fitted curve in the direction sought with a large enough effect in the repeat runs; inconclusive = weak or mixed curves; inactive = no such curve, though single readings can be large; an effect the other way counts as inactive or inconclusive.

Experiments:
[1] = qHTS assay to identify small molecule agonists of the hypoxia (HIF-1) signaling pathway - cell viability counter screen (AID 1224844; calls by dose curve; note: nearly all actives have a fitted effect of over 50% in size; note: potency is the fitted concentration of half-maximal effect)
Outline: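 Multiplexed with the HRE beta-lactamase assay, this viability read used CellTiter-Glo luminescence (30 min, RT) on HRE-bla ME-180 cells treated 17 hrs with compounds in 0.5% dialyzed FBS medium.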

[2] = qHTS assay to identify small molecule agonists of H2AX (AID 1224845; active = well fitted activation curve with a large enough effect in the signal ratio in the repeat runs, not every such curve was filed as active; the % refers to the signal ratio)
Outline: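 Wild-type CHO-K1 cells, plated overnight, exposed 3hr at 37C to 15 concentrations (0.76% DMSO final). Lysed, then HTRF anti-pH2AX (S139) cryptate and anti-H2AX-d2 antibodies, 24 hr room temperature; 665/620 nm emission read.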

[3] = qHTS assay to identify small molecule agonists of H2AX - cell viability counter screen (AID 1224847; calls by dose curve; note: nearly all actives have a fitted effect of over 30% in size; note: potency is the fitted concentration of half-maximal effect)
Outline: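 Counter-screen for viability: CellTiter-Glo ATP luminescence read after 3 h compound treatment (15-point titration, 0.76% DMSO final) of CHO-K1 cells at 37C, with 30 min room-temperature reagent incubation.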

[4] = qHTS RealTime-Glo MT Cell Viability Assay in HepG2 cells - 24 hour (AID 1224867); note: nearly all actives have a fitted effect of over 50% in size; note: potency is the fitted concentration of half-maximal effect
Outline: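 Luminescence read-out: viable HepG2 cells reduce a prosubstrate to a NanoLuc substrate, giving a signal proportional to live cell number. Reads taken at 0, 8, 16, 24, 32 and 40 h of compound exposure at 37 C.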

[5] = qHTS RealTime-Glo MT Cell Viability Assay in HEK293 cells - 32 hour (AID 1224868); note: nearly all actives have a fitted effect of over 50% in size; note: potency is the fitted concentration of half-maximal effect
Outline: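 Nonlytic real-time viability readout: viable cells convert prosubstrate to NanoLuc substrate, giving luminescence proportional to live cell number. HEK293, 600 cells/well, compound added after 5 h, continuous culture at 37 C.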

[6] = A CellTox Green Cytotoxicity Assay to monitor cytotoxicity in HEK293 cells - 0 hour (AID 1224869); note: nearly all actives have a fitted effect of over 50% in size
Outline: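 Seeding of HEK293 cells together with cytotoxicity dye preceded a 5 h incubation at 37 C/5% CO2. Test compounds in DMSO were then added and fluorescence monitored across 40 h.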

[7] = qHTS RealTime-Glo MT Cell Viability Assay in HepG2 cells - 40 hour (AID 1224870); note: nearly all actives have a fitted effect of over 50% in size; note: potency is the fitted concentration of half-maximal effect
Outline: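 HepG2 cells (600/well) mixed with RealTime-Glo MT reagent, settled 5 h at 37 C/5% CO2 before compound addition. Nonlytic NanoLuc luminescence from viable-cell prosubstrate reduction read repeatedly during 40 h treatment at 37 C.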

[8] = qHTS assay to identify small molecule antagonists of the estrogen related receptor (ERR) signaling pathway from Tox21 library (AID 1224848); note: nearly all actives have a fitted effect of over 50% in size
Outline: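 ERR reporter cell line (from NTP) seeded 2,000 cells/well, rested 6 h at 37 C/5% CO2, then pin-dosed with compounds in DMSO. After 18 h at 37 C, ONE-Glo added; luminescence read after 30 min at room temperature.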

[9] = qHTS assay to identify small molecule agonists of the estrogen related receptor (ERR) signaling pathway from Tox21 library (AID 1224849; calls by dose curve; note: nearly all actives have a fitted effect of over 15% in size); conditions: ERR reporter cell line, ONE-Glo luciferase, 18 h
Outline: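 Six hours post-seeding at 37 C/5% CO2, ERR cells receive DMSO-solubilised compounds; after 18 h at 37 C, ONE-Glo reagent is applied and luminescence recorded.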
% is set by controls: 0 for no effect and ±100 for the full control effect.

Cc1scc2c1N(C(=O)CN1CCN(C)CC1)c1ccccc1NC2=O
inactive: Potency [1] | Potency [2] | Potency [3] | Potency [4] | Potency [5] | Potency [6] | Potency [7]

CCC[C@H](N[C@@H](C)C(=O)N1[C@H](C(=O)O)C[C@@H]2CCCC[C@@H]21)C(=O)OCC
inactive: Potency [1] | Potency [2] | Potency [3] | Potency [4] | Potency [5] | Potency [6] | Potency [7]

c1ccc2n[nH]nc2c1
inactive: Potency [1] | Potency [2] | Potency [3] | Potency [4] | Potency [5] | Potency [6] | Potency [7]

CCCN[C@H]1CCc2nc(N)sc2C1
inactive: Potency [1] | Potency [2] | Potency [3] | Potency [4] | Potency [5] | Potency [6] | Potency [7]

CCn1cc(C(=O)O)c(=O)c2cc(F)c(N3CCNC(C)C3)c(F)c21 (centres undefined)
inactive: Potency [1] | Potency [2] | Potency [3] | Potency [8] | activity change, positive = activation ([9]; at 42.5 µM (top of the series)) 3.97% | Potency [4] | Potency [5] | Potency [6] | Potency [7]

CC(C(O)c1ccc(O)cc1)N1CCC(Cc2ccccc2)CC1 (centres undefined)
inactive: Potency [1] | Potency [2] | Potency [3] | Potency [8] | activity change, positive = activation ([9]; at 42.5 µM (top of the series)) -0.85% | Potency [4] | Potency [5] | Potency [6] | Potency [7]

COc1ccc(COC(C)=O)cc1
inactive: Potency [1] | Potency [2] | Potency [3] | Potency [8] | activity change, positive = activation ([9]; at 92.4 µM (top of the series)) 0.212% and 1.93% | Potency [4] | Potency [5] | Potency [6] | Potency [7]

CC(=O)C1=C(C)[C@@H]2C[C@@]3(C1)[C@H](C)CC[C@H]3C2(C)C
inactive: Potency [1] | Potency [2] | Potency [3] | Potency [4] | Potency [5] | Potency [6] | Potency [7]

CN1C(=O)c2ccc([N+](=O)[O-])cc2C1=O
inactive: Potency [1] | Potency [2] | Potency [3] | Potency [8] | activity change, positive = activation ([9]; at 92.4 µM (top of the series)) 7.36% | Potency [4] | Potency [5] | Potency [7]

CCOc1ccc2c(c1)C(C)=CC(C)(C)N2
inactive: Potency [1] | Potency [2] | Potency [3] | Potency [8] | activity change, positive = activation ([9]; at 92.4 µM (top of the series)) 1.57% and 2.85% | Potency [4] | Potency [5] | Potency [6] | Potency [7]

c1ccc2c(c1)-c1cccc3c1c-2cc1ccccc13
active: Potency [1] 33.9 µM | Potency [3] 78.2 µM and 89.8 µM
inactive: Potency [2] | Potency [4] | Potency [5] | Potency [6] | Potency [7]

NC(=Nc1ccccc1)Nc1ccccc1
inactive: Potency [1] | Potency [2] | Potency [3] | Potency [8] | Potency [4] | Potency [6] | Potency [7]

Clc1ccc2c(c1)C(N1CCNCC1)=Nc1ccccc1O2
inactive: Potency [1] | Potency [2] | Potency [3] | Potency [6]
active: Potency [4] 54.9 µM | Potency [5] 43.6 µM and 26.8 µM | Potency [7] 54.9 µM

O=C1NCC2(CCN(CCc3ccccc3)CC2)O1
inactive: Potency [1] | Potency [2] | Potency [3] | Potency [4] | Potency [5] | Potency [6] | Potency [7]

CC[C@@H](N)CO
inactive: Potency [1] | Potency [2] | Potency [3] | Potency [8] | activity change, positive = activation ([9]; at 92.4 µM (top of the series)) -0.0387% | Potency [4] | Potency [5] | Potency [6] | Potency [7]

CCCCCCC(O)CCCCCCCCCCC(=O)O (centres undefined)
inactive: Potency [1] | Potency [2] | Potency [3] | activity change, positive = activation ([9]; at 92.4 µM (top of the series)) -9.99% and -15.5% | Potency [4] | Potency [5] | Potency [6] | Potency [7]

CCCCC/C=C/CC1CC(=O)OC1=O (centres undefined)
inactive: Potency [1] | Potency [2] | Potency [3] | Potency [8] | activity change, positive = activation ([9]; at 92.4 µM (top of the series)) 5.46% | Potency [4] | Potency [5] | Potency [7]

O=C(O)c1cccc(C(=O)O)c1
inactive: Potency [1] | Potency [2] | Potency [3] | Potency [4] | Potency [5] | Potency [6] | Potency [7]

c1ccc2c(c1)CCCC2C1=NCCN1 (centres undefined)
inactive: Potency [1] | Potency [2] | Potency [3] | Potency [4] | Potency [5] | Potency [6] | Potency [7]

Nc1ccc2cc3ccccc3cc2c1
inactive: Potency [1] | Potency [2] | Potency [3] | Potency [4] | Potency [5] | Potency [6] | Potency [7]

CC(C)CCOCc1ccccc1
inactive: Potency [1] | Potency [2] | Potency [3] | Potency [8] | activity change, positive = activation ([9]; at 92.4 µM (top of the series)) 4.72% | Potency [4] | Potency [5] | Potency [6] | Potency [7]

O
inactive: Potency [1] | Potency [2] | Potency [3] | Potency [4] | Potency [5] | Potency [6] | Potency [7]
